hERG WT inh = KCNH2 (human, wildtype) channel inhibition; Q12809; U2OS, BacMam KCNH2, thallium flux FluxOr; active compounds read low; activity change, % at 1.84 µM; 340,000 tested, 0.37% active; AID 720551;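 active means maximum activity change below -70%; inconclusive means maximum activity change between -70% and -50%; inactive means maximum activity change above -50%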
Target sequence (Q12809 whole entry, looked up): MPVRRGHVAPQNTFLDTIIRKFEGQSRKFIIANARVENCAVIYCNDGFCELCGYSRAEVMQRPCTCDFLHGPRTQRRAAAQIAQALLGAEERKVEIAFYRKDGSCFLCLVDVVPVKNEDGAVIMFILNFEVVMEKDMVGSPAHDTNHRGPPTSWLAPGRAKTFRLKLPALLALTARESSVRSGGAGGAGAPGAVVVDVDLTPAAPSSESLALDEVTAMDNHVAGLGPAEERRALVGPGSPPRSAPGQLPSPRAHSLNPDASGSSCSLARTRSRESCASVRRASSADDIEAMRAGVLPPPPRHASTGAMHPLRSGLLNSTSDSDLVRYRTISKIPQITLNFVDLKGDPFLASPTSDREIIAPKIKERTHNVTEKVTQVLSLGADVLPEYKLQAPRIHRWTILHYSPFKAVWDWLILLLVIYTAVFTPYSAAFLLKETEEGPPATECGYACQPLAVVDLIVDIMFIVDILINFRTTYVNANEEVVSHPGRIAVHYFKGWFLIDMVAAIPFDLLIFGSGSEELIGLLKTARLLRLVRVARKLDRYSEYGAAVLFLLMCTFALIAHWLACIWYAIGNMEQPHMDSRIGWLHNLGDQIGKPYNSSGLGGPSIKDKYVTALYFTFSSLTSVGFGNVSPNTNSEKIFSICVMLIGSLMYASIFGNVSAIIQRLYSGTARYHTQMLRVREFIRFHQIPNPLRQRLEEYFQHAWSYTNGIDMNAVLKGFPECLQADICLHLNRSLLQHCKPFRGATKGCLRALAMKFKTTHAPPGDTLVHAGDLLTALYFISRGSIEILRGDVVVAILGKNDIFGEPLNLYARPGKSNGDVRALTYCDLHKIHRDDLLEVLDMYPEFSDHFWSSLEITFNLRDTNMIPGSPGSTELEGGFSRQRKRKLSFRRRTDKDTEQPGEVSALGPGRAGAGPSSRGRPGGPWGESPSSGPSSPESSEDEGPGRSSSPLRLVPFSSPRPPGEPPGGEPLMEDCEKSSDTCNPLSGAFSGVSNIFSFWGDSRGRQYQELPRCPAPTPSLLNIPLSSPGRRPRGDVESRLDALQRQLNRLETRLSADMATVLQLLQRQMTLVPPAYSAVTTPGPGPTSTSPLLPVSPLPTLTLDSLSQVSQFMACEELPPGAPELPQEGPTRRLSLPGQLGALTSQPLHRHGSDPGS
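U2OS cells transduced with wild-type KCNH2 virus are loaded with FluxOr dye for 45 min, and thallium flux is measured in kinetic reads before and after stimulation buffer. Rate constants are normalized to DMSO controls.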
KinaseGlo FLuc = Kinase-Glo luciferase inhibition (counter-screen) | Q27757 | Kinase-Glo luciferase, ATP luminescence, 8 min | Potency, µM (highest dose often 38.3 µM), inactives show at the top dose activity change, negative = inhibition, most hits filed as inhibitors | 200,000 tested, 0.28% active | AID 1379; active means well fitted inhibition curve with a large enough effect; inconclusive means small, poorly fitted or top-dose-only effect; further: potency means the concentration at half of the fitted maximal effect; nearly all actives have a fitted effect of over 60% in size
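Inhibition of Kinase-Glo luciferase light generation was assessed at 10 uM ATP in pH 7.2 imidazole buffer, with luminescence measured after eight minutes at ambient temperature.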
KCNH2 3.1 inh = blocks the human KCNH2 3.1 channel isoform; U2OS KCNH2 3.1, thallium flux FluxOr; active compounds read low; activity change, % (tested at about 1.8 µM); 340,000 tested, 0.95% active; AID 720553;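 active means maximum activity change below -70%; inconclusive means maximum activity change from -70% to -50%; inactive means maximum activity change above -50%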;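 further: thallium influx rate constant from kinetic fluorescence after stimulation buffer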
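Normalized rate constant (relative to positive and negative DMSO controls) derived from a 2 min kinetic fluorescence read after stimulation; U2OS cells expressing the 3.1 isoform via virus at 1.77 x 10^8 /mL.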
The depositor's hits bear a star; i = inactive; ? = inconclusive; · = not tested or not shown. Sampled rows, rich in hits. Any-hit rate of the full collection: about 1.2%. On the % scale 0 is the no-effect control and ±100 the full control effect.

SMILES	hERG WT inh	KinaseGlo FLuc	KCNH2 3.1 inh
Cc1cccc(-n2c3nc(=O)[nH]c(=O)c-3cc3c(C)nn(-c4ccccc4)c32)c1	·	-2%	·
O=[N+]([O-])c1ccc(S(=O)(=O)N2CCN(c3ccnc4cc(Cl)ccc34)CC2)cc1	-124*	·	-92*
O=C(N/N=C/c1cccc(O)c1)N/N=C/c1cccc(O)c1	-6	·	-3
N#Cc1ccc(CN2CCN(C(=O)c3cc(C4CC4)nn3-c3ccccc3)CC2)cc1	13	·	2
CN(C)CCN(Cc1ccco1)C(=O)c1oc2ccccc2c1NC(=O)COc1ccccc1	-33	·	-95*
COCCn1c(-c2ccc(C)cc2)nc2oc3cc(OC)ccc3c(=O)c2c1=O	6	·	-8
c1ccc(-c2ccccc2OCCCN2CCCC2)cc1	14	5%	-19
Cc1nc(N)nc(N(C)c2ccccc2)c1Br	0	·	12
CCCOc1ccc(CCC(=O)N/N=C/c2ccncc2)cc1	5	·	19
COc1ccc(Cl)cc1NC(=O)CC(=O)Nc1cc(Cl)ccc1OC	-9	·	0
C[C@H](NC(=O)c1ccccc1Cl)C(=O)OCC(=O)NNC(=O)c1cccs1	-4	·	10
C/C(=N\N=C(N)N)c1ccc(Cl)c(Cl)c1	10	4%	-13
CCOC(=O)c1ccccc1NC(=O)COC(=O)c1ccc(OCC(=O)N2CCOCC2)c(OCC)c1	2	·	-1
CCS(=O)(=O)Nc1ccc(C2=NN(S(=O)(=O)CC)C(c3cccs3)C2)cc1 (configuration not stated)	-19	·	6
CC1CCC(CN2C(Nc3ccccc3)=NC[C@@H]2Cc2ccccc2)CC1 (some centres not stated)	8	·	-91*
CCn1cc(S(=O)(=O)Nc2ncccn2)cn1	-1	·	0
O=C(COc1cc(Cl)c(Cl)cc1Cl)N1CCN(c2ccccn2)CC1	5	2%	-31
CC(=O)NS(=O)(=O)c1ccc(NC(=O)c2ccc(NC(=O)c3cccs3)cc2)cc1	-228*	·	-163*
COc1ccc(-c2noc(CSc3nnc(Cc4ccccc4)n3-c3ccc(Cl)cc3)n2)cc1	-4	-4%	-8
CCc1ccc(NC(=O)NCC2CCN(Cc3cccc(Cl)c3)CC2)cc1	16	·	-91*
COc1cccc(CN2CCC(C(=O)Nc3ccc(-c4cccc(C)c4)cc3)CC2)c1O	-8	·	-95*
CCOC(=O)C1(CCOc2ccccc2)CCN(Cc2ccc(O)c(OC)c2)CC1	?	·	-75*
N#C/C(=C\c1ccccc1C(F)(F)F)C(=O)Nc1ccccc1	1	3%	-177*
CC(C)(C)C(=O)N1CCN(c2ccnc3cc(Cl)ccc23)CC1	5	·	-32
COc1cccc(CN2CC(C(=O)NCCCc3ccncc3)CCC2=O)c1 (configuration not stated)	-7	·	-4
SMILES	hERG WT inh	KinaseGlo FLuc	KCNH2 3.1 inh
CCOC(=O)Nc1ccc2nc(N3CCCCCC3)sc2c1	6	·	-7
CC(C)C[C@H]1CN=C(Nc2ccccc2)N1CC1CCC(C)CC1 (some centres not stated)	12	·	-83*
O=C(Nc1ccc(NC(=O)c2ccco2)cc1)c1ccc2c(c1)OCCO2	-9	-8%	-13
CC(=O)c1ccc(N2CCN(C(=O)c3cc(S(=O)(=O)N4CCOCC4)ccc3C)CC2)cc1	42	·	20
O=C(CN1CCN(S(=O)(=O)c2ccccc2Cl)CC1)NCC1(N2CCOCC2)CCCCC1	-21	·	-2
CCOC(=O)N1CCN(C(=S)NC2CCCCC2)CC1	22	-2%	13
COc1ccc(CCNC(=S)NNC(=O)c2c(Br)c(C)nn2C)cc1OC	7	·	-75*
CCCN(CC(=O)Nc1ccc(Cl)cc1Cl)C(=O)/C=C/c1ccco1	9	3%	12
COc1ccc(/C(O)=C/C(=O)C(=O)Nc2c(C)n(C)n(-c3ccccc3)c2=O)cc1	-119*	5%	31
CCCN1CCC(=O)N([C@H](CSc2ccc(OC)cc2)c2ccccc2)CC1	-39	·	-93*
COc1ccc2nc(NCc3ccc(OC)c(OC)c3OC)sc2c1	0	·	1
CCS(=O)(=O)Nc1ccc(-c2nnc(SCC(=O)OC)o2)cc1	4	·	-10
O=C1c2ccccc2C(=O)C1c1nccc2ccccc12	-8	8.9µM*	-24
O=C(c1ccccc1)n1c(=S)nc2ccccn21	-20	·	-5
